An excerpt weighted towards active compounds, which were near 1.2% of everything screened.
ERG-DNA inh: blocks human ERG Ets domain binding to DNA | Potency, µM (highest dose often 76.9 µM), for the others: top-dose FP activity, negative = inhibition, usual class: inhibitors | fluorescence polarization, His-ERG Ets domain / labelled DNA | P11308 | actives 0.028% (n = 370,000); active = well fitted inhibition curve with a large enough effect in the polarisation, with a control signal flat; inconclusive = small, poorly fitted or top-dose-only effect, or effect the other way, or a change in a side signal; inactive = no such curve, though single readings can be large or run the other way; the % refers to the polarisation;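 also: polarization taken with two DNA probes labelled with fluorescein and Texas red; % of control where 0% means no effect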
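His-tagged ERG Ets domain (1 uM in the protein solution; 300mM KCl, 50mM Tris-HCl, 1mM EDTA, 1mM DTT, pH 7.5) received compound, then a probe mix of 5 nM fluorescein-DNA and 100nM Texas-615-DNA. Fluorescence polarization was read for both dyes.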
Mito fusion yeast: inhibitors of mitochondrial division or activators of mitochondrial fusion; S. cerevisiae fusion-defective mutant growth rescue, CellTiterGlo 48 h; Potency, µM (top dose mostly 46.1 µM), for the others: top-dose growth rescue (activation), most hits filed as activators; actives 0.23% (n = 320,000); also: % of control where 0% means no effect; nearly all actives have a fitted effect of over 45% in size
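Temperature-sensitive fusion-defective S. cerevisiae (e.g. fzo1-1, mgm1-5) were grown with compound in YPEG medium (3% ethanol, 3% glycerol) for 48 hours at 37C. Growth rescue was measured as viability by CellTiterGlo luminescence after 10 minutes at ambient.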
B2AR arrestin: recruits beta-arrestin to the human beta2-adrenergic receptor; beta-arrestin recruitment to beta2AR, cell-based reporter; Potency, µM (doses to about 46.1 µM), for inactives: top-dose activation, hits mostly activators; actives 0.02% (n = 330,000); AID 492947;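 also: 0% = DMSO controls and full agonism = EC100 isoproterenol or metaproterenol; nearly all actives have a fitted effect of over 65% in size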
Target sequence (P07550 whole entry, looked up): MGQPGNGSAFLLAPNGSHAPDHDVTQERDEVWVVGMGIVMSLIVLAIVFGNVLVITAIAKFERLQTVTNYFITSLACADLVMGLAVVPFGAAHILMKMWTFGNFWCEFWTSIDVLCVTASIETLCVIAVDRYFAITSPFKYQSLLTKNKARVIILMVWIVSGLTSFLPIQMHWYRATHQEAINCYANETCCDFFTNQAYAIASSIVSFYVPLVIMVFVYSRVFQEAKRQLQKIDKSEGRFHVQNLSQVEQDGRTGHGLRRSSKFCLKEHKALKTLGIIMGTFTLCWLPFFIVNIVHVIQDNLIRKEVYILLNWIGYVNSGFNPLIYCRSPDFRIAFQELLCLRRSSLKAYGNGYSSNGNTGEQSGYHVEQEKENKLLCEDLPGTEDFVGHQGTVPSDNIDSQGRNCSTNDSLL
BRCA1 expr up: BRCA1 expression activation; MCF7-BRCA1-FFLuc reporter, luminescence, 48 h; response scale: scaled: vehicle 0%, 10 µM genistein 100%; Potency, µM (top dose mostly 46.1 µM), for the others: at the highest dose activation, usual class: activators; actives 1.1% (n = 380,000); also: nearly all actives have a fitted effect of over 80% in size
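MCF7-BRCA1-FFLuc, 2000 cells/well; 2 h attach, 37 °C/5% CO2; compound 48 h; luciferase substrate 15 min; luminescence end-point. Norm. to genistein 10 microM max activation and DMSO; concentration-response curves fitted.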
Numbers without * were called inactive; ? = inconclusive; nt = not tested or not shown. Unless noted, calls follow the shape of the dose curve; as a rule, active = well fitted curve in the direction sought with a large enough effect; inconclusive = small, poorly fitted or top-dose-only effect, or another doubt; inactive = no such curve, though single readings can be large; an effect the other way counts as inactive or inconclusive. Potency is read from the fitted curve at half-maximal effect.

SMILES	ERG-DNA inh	Mito fusion yeast	B2AR arrestin	BRCA1 expr up
Cc1cc(C)c2nc(Cl)c(CN(Cc3ccco3)C(=O)Nc3ccccc3C)cc2c1	nt	7.08µM*	-0.7%	-91.2%
Cc1nnc(SCc2ccc3c(c2)OCO3)s1	6.6%	-2.0%	-0.4%	8.91µM*
Cc1[nH]nc(SCC(=O)N2CCCCCC2)c1[N+](=O)[O-]	-7.4%	1.3%	0.0%	7.94µM*
Cn1ccnc1SCC(=O)c1ccc(OC(F)F)cc1	4.2%	-13.6%	0.7%	?
O=C(Nc1cccc(-c2ccc(N3CCOCC3)nn2)c1)c1ccccc1Cl	19.2%	7.6%	-0.3%	2.51µM*
Nn1c(COc2ccc(Cl)cc2)nc2ccccc2c1=O	-5.0%	20.4%	-0.8%	5.62µM*
O=C(NCCc1csc(-c2ccccc2)n1)c1ccco1	-13.0%	6.2%	3.2%	54.9%
CCOc1ccc(NC(=O)CC2C(=O)N(c3ccccc3)C(=O)N2Cc2cccc(OC)c2)cc1 (stereo not drawn)	-6.7%	nt	nt	nt
Fc1ccccc1CSc1nnc(-c2ccccc2)o1	9.5%	25.7%	-0.4%	3.98µM*
Nc1ccc(CCc2nc3ccccc3o2)cc1	3.9%	8.0%	-0.2%	2.82µM*
CCOC(=O)CC(=O)Nc1nc2ccccc2s1	4.2%	-7.4%	0.3%	0.6%
Cc1ccc(Nc2nc(N)nc(CSc3nccn3C)n2)c(C)c1	-1.9%	-1.7%	-0.3%	7.08µM*
Cc1[nH]c2ccccc2c1-c1csc(NC(=O)CSCCO)n1	0.9%	20µM*	-0.1%	-15.4%
CN(C(=O)c1cc2c(=O)n3ccccc3nc2n1C)C1CCCCC1	0.0%	4.1%	-0.4%	1.41µM*
O=C(Nc1ccn(Cc2ccc(Cl)cc2)n1)c1ccccc1	8.3%	7.7%	0.0%	7.94µM*
CC(C)c1ccc(NC(=O)COc2ccccn2)cc1	-12.1%	-3.1%	-0.2%	3.98µM*
O=C(NNC(=S)Nc1ccc(Cl)cc1)c1ccccc1	-8.5%	-21.4%	0.5%	81.7%
Cc1ccc(C)c(Cn2c(=O)cc(C)c3c(C)nn(C)c32)c1	7.6%	nt	nt	nt
O=[N+]([O-])c1ccc(/C=C2\C=C(C(O)c3ccc([N+](=O)[O-])cc3)c3ccccc32)cc1 (stereo not drawn)	nt	nt	nt	-68.1%
CCOc1ccc(NC(=O)CSc2nc(=O)[nH]c3c2CCC3)cc1	2.1%	nt	nt	nt
CC(C)(C)CC(=O)Nc1cccc(-c2cn3cccnc3n2)c1	-0.4%	-0.6%	0.5%	8.91µM*
CC1=C(C(=O)Nc2ccccc2)C(c2ccccn2)n2nc(SCc3ccccc3)nc2N1 (stereo not drawn)	-5.0%	nt	nt	-2.0%
CCCN(CC1CC1)c1nc(N)c(C#N)c(CC#N)c1C#N	10.9%	0.6%	-0.1%	-21.3%
Cc1ccc(-c2csc(NC(=O)c3ccc(Br)cc3)c2C(=O)O)cc1	-1.3%	-19.1%	-0.4%	2µM*
CC(=O)Nc1ccc(NC(=S)NC(=O)/C=C/c2ccco2)cc1	32.4%	-4.5%	-0.6%	-26.3%
SMILES	ERG-DNA inh	Mito fusion yeast	B2AR arrestin	BRCA1 expr up
COc1ccc(-n2nc(C(=O)NCC(=O)N3CCCCC3)c3ccccc3c2=O)c(OC)c1	-15.5%	2.4%	0.2%	12.6µM*
O=C(CSc1nc2ccccc2n1S(=O)(=O)c1ccccc1)N1CCCCC1	-5.9%	-1.9%	-0.7%	14.1µM*
COc1ccc(NC(=S)Nc2ncccc2C)cc1OC	2.3%	5.8%	-0.2%	7.94µM*
CCCC(=O)N(CCN1CCOCC1)c1nc2cc(C)c(C)cc2s1	4.8%	0.8%	0.0%	3.98µM*
COc1ccccc1N1CCN(C(=O)CNC(=O)c2cn(-c3ccccc3OC)c(=O)c3ccccc23)CC1	10.1%	-2.7%	0.4%	65.3%
O=C(NCc1ccccn1)c1ccc(N2CCCC2=O)cc1	5.7%	0.5%	-3.7%	12.6µM*
COC(=O)c1cc(C)nc2c1c(=O)nc(SCc1ccccc1C)n2C1CC1	-4.2%	nt	nt	nt
O=C(Nc1ccc2c(c1)oc1ccccc12)N1CCOCC1	-1.6%	3.2%	-1.0%	6.31µM*
CN(C)c1ccc(/C=C/c2ccnc3ccc(I)cc23)cc1	nt	nt	nt	9.0%
COc1cccc(NC(=O)NC2CCCCCCC2)c1	-12.8%	-0.7%	0.5%	10µM*
O=C(/C=C/Nc1ccccc1)c1ccc(Oc2ncccn2)cc1	-4.2%	-1.1%	0.1%	3.55µM*
COc1ccc2nc(N)sc2c1	3.8%	2.8%	0.0%	68.0%
N/C(=N\OC(=O)c1cccc(Br)c1)c1ccc([N+](=O)[O-])cc1	-12.4%	3.8%	0.0%	-9.8%
Cc1ccc(S(=O)(=O)Nc2ccc(N=Nc3ccc(O)cc3)cc2)cc1	7.3%	20µM*	-0.9%	-20.0%
Cc1ccc(-n2c(C)nn(CCOc3ccccc3)c2=O)cc1	-1.3%	1.4%	0.4%	6.31µM*
CCC(=O)c1ccc(-c2ccccc2)cc1	-7.3%	-1.5%	3.9%	12.6µM*
Cc1ccc2cc3cc(C(=O)NC4CCCCC4)oc3nc2c1	8.3%	3.8%	0.4%	3.98µM*
CC(=O)O[C@]1(C(C)=O)CC[C@H]2[C@@H]3C=C(Cl)C4=CC(=O)[C@@H]5C[C@@H]5[C@]4(C)[C@H]3CC[C@@]21C	-2.2%	20.6µM*	0.1%	-22.0%
Nc1nc2ccccc2n1/N=C/c1ccc(Br)cc1	nt	8.4%	0.4%	5.0%
CC(=O)CC(c1ccccc1)S(=O)(=O)c1ccc(C)cc1 (stereo not drawn)	-4.5%	-0.9%	-0.8%	-2.8%
O=C1NC(=O)C(=CC=Cc2ccccc2)S1	nt	nt	nt	10µM*
CCn1nnc2cc(C(=O)Nc3ccc(C)cc3Br)ccc21	2.5%	nt	nt	nt
O=C(/C=C/c1ccoc1)c1ccccc1O	14.5%	1.5%	1.6%	10.7%
N[C@H](C(=O)O)[C@H](Cc1ccccc1)C(=O)O	nt	1.3%	nt	nt
Cc1cc(/C=C(\C#N)C(=O)Nc2ccccc2)c(C)n1-c1cccnc1	-11.5%	0.1%	0.1%	5.62µM*
SMILES	ERG-DNA inh	Mito fusion yeast	B2AR arrestin	BRCA1 expr up
Cc1sc2ncn(/N=C/c3cn(-c4ccccc4)nc3-c3ccccc3)c(=O)c2c1C	nt	nt	nt	5.2%
COc1ccc2c(CN(C)c3ccccc3)cc(=O)oc2c1	nt	23.9%	0.2%	-14.8%
CCOC(=O)c1cc2c(=O)n3ccccc3nc2n(C(C)C)c1=NC(=O)c1cc2ccccc2o1	0.0%	nt	nt	nt
Cc1ccsc1/C=N/n1cnc2sc(C)c(C)c2c1=O	-2.7%	3.2%	-0.4%	11.2µM*
COc1cccc(NC(=O)c2ccc(NC(=O)C(C)C)cc2)c1	-0.9%	-0.5%	-0.9%	10µM*
COC(=O)c1c(-c2cc(OC)cc(OC)c2)sc2ccc(OC)cc12	-11.6%	nt	4.7%	15.9%
CC(C)(C)c1ccc(C(=O)O/N=C(\N)c2ccccc2)cc1	-3.0%	-84.2%	-0.5%	-73.3%
O=C(Nc1cccnc1)c1cc2c(ccc3ccccc32)o1	1.5%	-6.8%	nt	12.6µM*
Nc1cccc(-c2nc3ccccc3[nH]2)c1	-5.2%	-1.3%	0.0%	10µM*
COC(=O)c1ccc(C(=O)OC)c(NC(=O)CSc2cccc[n+]2[O-])c1	6.4%	-7.3%	5.01µM*	-6.8%
Cc1ccc(NC(=O)C(=S)NCc2ccco2)cc1	-5.9%	-0.1%	-0.4%	7.08µM*
CCCC(=O)NC(=S)Nc1ccc(S(=O)(=O)Nc2ccc(OCC)cc2)cc1	16.6%	15.8µM*	0.3%	-52.7%
Clc1ccc(-c2nnc(N3CCOCC3)o2)cc1	10.1%	1.8%	-0.8%	3.98µM*

Screening data deposited in PubChem BioAssay by National Center for Advancing Translational Sciences (NCATS).
